The panel holds about 83,000 compounds, 20% with a hit somewhere; the sample as a whole holds those more often.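 Growth was measured after 48 h exposure to one concentration of compound in 96-well plates. Values under 10 count as active.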 Values without a mark were called inactive. Calls of active or inactive are those of the source.

Some test systems named below: HCT-15 colon; HT29 colon; SNB-75 CNS; SNB-19 CNS; U251 CNS; PC-3 prostate; SK-MEL-5 melanoma; UACC-62 melanoma; LOX IMVI melanoma; SK-MEL-28 melanoma.
What all share (assay): NCI-60 one-dose screen, 48 h (100 = growth as untreated, 0 = no growth, -100 = all killed)
Holding throughout (conditions): 10 µM unless noted

On to `CCSC1=NC2C(N(CC)C(=O)N2CC)N1/N=C/C=C/c1ccccc1[N+](=O)[O-]` (stereo not given), for which the growth was 10.7% in the experiment with HCT-15 colon; 3.47% (active) in the experiment on HT29 colon; 23.8% with SNB-75 CNS; 22.1% in the experiment with SNB-19 CNS; 12.7% with U251 CNS; 22.9% with PC-3 prostate. Besides, the growth in the experiment on SK-MEL-5 melanoma was -38.6% (active); with UACC-62 melanoma it was 25.5%; in the experiment on LOX IMVI melanoma, 14.3%; with SK-MEL-28 melanoma, 54.5%.
With `O=C(Nc1cccc(Cl)c1)c1cc(N=Nc2ccc([N+](=O)[O-])cc2Cl)ccc1O`, the growth with HCT-15 colon was 72.5%; in the experiment on HT29 colon it was 76.7%; with SNB-75 CNS, 66.4%; in the experiment on SNB-19 CNS, 73.2%; in the experiment with U251 CNS, 63.9%; in the experiment with PC-3 prostate it was 34.8%. Also, the growth was 43.3% with SK-MEL-5 melanoma, 79.2% in the experiment with UACC-62 melanoma, 98.3% in the experiment on LOX IMVI melanoma and 85.5% in the experiment on SK-MEL-28 melanoma.
With `O=C1/C(=C2/C=Nc3ccccc32)N(O)c2ccccc21`, the growth in the experiment with HCT-15 colon is 49.5%; in the experiment with HT29 colon, 100%; with SNB-75 CNS it was 102%; in the experiment with SNB-19 CNS, 93%; with U251 CNS it was 84.9%; with PC-3 prostate it was 51%. Also, the growth is 68% with SK-MEL-5 melanoma, 33.6% in the experiment on UACC-62 melanoma, 33.5% with LOX IMVI melanoma and 92.8% in the experiment with SK-MEL-28 melanoma.
With `O=C(/C=C/c1c(Cl)nc2sccn12)c1ccc(F)c(F)c1`, the growth with HCT-15 colon is 90.4%; in the experiment on HT29 colon, 87%; in the experiment on SNB-75 CNS it was 60.4%; in the experiment on SNB-19 CNS, 87.9%; with U251 CNS it was 90.7%; with PC-3 prostate, 78.8%. Also, the growth with SK-MEL-5 melanoma is 66.4%; with UACC-62 melanoma it was 68.7%; in the experiment with LOX IMVI melanoma, 92%; with SK-MEL-28 melanoma it was 96%.
In the case of `Cc1c(Cl)cc(-n2c(=O)c3ccccc3c3ccccc3c2=O)cc1Cl`, the growth with HCT-15 colon is 110%; with HT29 colon it was 103%; with SNB-75 CNS, 89.9%; in the experiment with SNB-19 CNS, 104%; with U251 CNS it was 102%; in the experiment on PC-3 prostate it was 82%. Also, the growth in the experiment on SK-MEL-5 melanoma was 107%; with UACC-62 melanoma, 92.6%; with LOX IMVI melanoma, 95.2%; with SK-MEL-28 melanoma it was 117%.
With `CCOC(=O)C/C(C)=N\NC(=O)c1ccncc1`, the growth in the experiment with HCT-15 colon was 108%; in the experiment with HT29 colon it was 100%; in the experiment with SNB-75 CNS, 107%; with SNB-19 CNS it was 87.7%; with U251 CNS it was 107%; with PC-3 prostate, 96.5%. The growth was 104% in the experiment on SK-MEL-5 melanoma, 88.1% with UACC-62 melanoma, 105% in the experiment on LOX IMVI melanoma and 116% in the experiment on SK-MEL-28 melanoma.
On to `CN(C)CCCn1c(=O)c2ccccc2c2ccccc21`, for which the growth in the experiment with HCT-15 colon is 64.7%; in the experiment on HT29 colon, 50%; in the experiment on SNB-75 CNS, 85.9%; in the experiment with SNB-19 CNS, 73.4%; in the experiment with U251 CNS, 87.9%; with PC-3 prostate it was 70%. Also, the growth in the experiment on SK-MEL-5 melanoma was 79.7%; with UACC-62 melanoma, 82.2%; in the experiment with LOX IMVI melanoma, 56.5%; with SK-MEL-28 melanoma, 103%.
Consider `COC(=O)c1c2c(c(C)[n+]([O-])c1C)C(=O)C(NCc1ccc(F)cc1)=CC2=O`, for which the growth in the experiment on HCT-15 colon is 14%; in the experiment with HT29 colon, 7.24% (active); in the experiment with SNB-75 CNS, 128%; with SNB-19 CNS, 3.72% (active); in the experiment with U251 CNS, -13.9% (active); in the experiment on PC-3 prostate, 3.57% (active). For the same compound, the growth in the experiment on SK-MEL-5 melanoma was -47.9% (active); in the experiment with UACC-62 melanoma, -35.5% (active); in the experiment with LOX IMVI melanoma, 20.3%; with SK-MEL-28 melanoma it was 72.4%.
As for `CC(C)(C)n1cc(-c2ccnc(NCCCNS(=O)(=O)c3ccccc3)c2)c(-c2ccccc2)n1`, the growth in the experiment on HCT-15 colon was 26.5%; in the experiment with HT29 colon it was 24.7%; with SNB-75 CNS, 65.1%; with SNB-19 CNS it was 89.4%; in the experiment with U251 CNS, 64.3%; in the experiment on PC-3 prostate, 35.6%. For the same compound, the growth in the experiment with SK-MEL-5 melanoma was 53.2%; in the experiment on UACC-62 melanoma, 61.8%; in the experiment on LOX IMVI melanoma, 50.9%; in the experiment on SK-MEL-28 melanoma, 97%.
As for `COc1cc(C2CC(c3cc(OC)c(OCCCOc4ccc(-n5c(/C=C/c6ccccc6)nc6ccccc6c5=O)cc4)c(OC)c3)=NO2)cc(OC)c1OC` (stereo not given), the growth is 84.7% in the experiment on HCT-15 colon; 104% in the experiment on HT29 colon; 86.9% in the experiment on SNB-75 CNS; 110% with SNB-19 CNS; 103% in the experiment with U251 CNS; 79.4% in the experiment on PC-3 prostate. Further, the growth was 95.6% in the experiment with SK-MEL-5 melanoma, 82.6% in the experiment with UACC-62 melanoma, 94.6% with LOX IMVI melanoma and 104% in the experiment with SK-MEL-28 melanoma.

The record behind these values is PubChem BioAssay (NCI).
